Data reported in PubChem BioAssay (NCATS).
Inconclusive results are not listed. Where a call stands in place of a potency, no number is given. A number with no mark means an inactive call. The source made the active and inactive calls. Calls come from the whole dose curve; as a rule, active = well fitted cell-killing curve with a large enough effect; inconclusive = small, poorly fitted or top-dose-only effect, or effect the other way; inactive = flat fitted curve, though single readings scatter.

Key:
Assay in all cases: Primary qHTS to identify gynecologic anti-cancer compounds using libraries of approved drugs and bioactive compounds (AID 1345084); note: nearly all actives have a fitted effect of over 55% in size
Settings in all cases: Gynecologic cancer cell panel viability, ATPlite luminescence, 48 h; series mostly up to 57.5 µM
JEG-3 = tested on: JEG-3
Procedure, shortened: (§1)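 48 h compound exposure at 37 C, 5% CO2; five-point qHTS. ATPlite luminescence readout of cell ATP.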

OV90 = tested on: OV90
Procedure, shortened: as §1

PA-1 = tested on: PA-1
Procedure, shortened: as §1

SKOV3 = tested on: SKOV3
Procedure, shortened: as §1

Tov-21-G = tested on: Tov-21-G
Procedure, shortened: as §1

Tov112D = tested on: Tov112D
Procedure, shortened: as §1
Potency is the fitted concentration of half-maximal effect.

Row | SMILES | activity change, negative = cytotoxicity (JEG-3) | activity change, negative = cytotoxicity (OV90) | activity change, negative = cytotoxicity (PA-1) | activity change, negative = cytotoxicity (SKOV3) | activity change, negative = cytotoxicity (Tov-21-G) | activity change, negative = cytotoxicity (Tov112D) | Potency (JEG-3) | Potency (OV90) | Potency (PA-1) | Potency (SKOV3) | Potency (Tov-21-G) | Potency (Tov112D)
1 | CC(C)=CCC[C@](C)(O[C@@H]1O[C@H](CO)[C@@H](O)[C@H](O)[C@H]1O)[C@H]1CC[C@]2(C)[C@@H]1[C@H](O)CC1[C@@]3(C)CC[C@H](O)C(C)(C)C3[C@@H](O[C@@H]3O[C@H](CO)[C@@H](O)[C@H](O)[C@H]3O[C@@H]3OC[C@@H](O)[C@H](O)[C@H]3O)C[C@]12C (some centres undefined) | -16.8% [at 11.6 µM] | -3.26% [at 11.6 µM] | 2.46% [at 11.6 µM] | -3.65% [at 11.6 µM] | -2.34% [at 11.6 µM] | -2.93% [at 11.6 µM] | – | – | – | – | – | –
2 | CC(=O)OC1C(OC(=O)c2ccccc2)C2C(C)(C)CC(=O)CC2(C)C23CCC(C)(C2)C(O)CC13 (centres undefined) | – | – | – | – | – | – | inactive | inactive | inactive | inactive | inactive | inactive
3 | C=C(C)C1CCC2(C(=O)O)CCC3(C(=O)O)C(CCC4C5(C)CCC(O)C(C)(C(=O)O)C5CCC43C)C12 (centres undefined) | – | – | – | – | – | – | inactive | inactive | inactive | inactive | inactive | inactive
4 | CC1CCCCN1S(=O)(=O)c1ccc(N2CCCC2=O)cc1 (centres undefined) | – | – | – | – | – | – | inactive | inactive | inactive | inactive | inactive | inactive
5 | C[C@H](Nc1ncnc2nc[nH]c12)c1cc2ccc(F)cc2nc1-c1ccccn1 | – | – | – | – | – | – | inactive | inactive | inactive | inactive | inactive | inactive
6 | C[C@@H]1CC[C@@]2(OC1)O[C@H]1C[C@H]3[C@@H]4CC=C5C[C@@H](O)CC[C@]5(C)[C@H]4CC[C@]3(C)[C@H]1[C@@H]2C | – | – | – | – | – | – | inactive | inactive | inactive | inactive | inactive | inactive
7 | CC1CC[C@]2(C(=O)O)CC[C@]3(C(=O)O)C(=CCC4[C@@]5(C)CC[C@H](OC6OC(C)C(O)C(OC7OC(CO)C(O)C(O)C7O)C6O)C(C)(C)C5CC[C@]43C)C2C1C (some centres undefined) | – | – | – | – | – | – | inactive | inactive | inactive | inactive | inactive | inactive
8 | CCCCCCOc1cc2c(cc1N(C)c1ncc(C(=O)O)cn1)C(C)(C)CCC2(C)C | – | – | – | – | – | – | inactive | inactive | inactive | inactive | inactive | inactive
9 | CCc1cc(CN2CC(C(=O)O)C2)sc1-c1noc(-c2ccc(Oc3ccccc3)cc2)n1 | – | – | – | – | – | – | inactive | inactive | inactive | inactive | inactive | inactive
10 | CC1OC(OC2C(O)C(OC3CCC4(C)C(CCC5(C)C4CC=C4C6CC(C)(COC7OC(CO)C(O)C(O)C7O)CC(O)C6(C)CCC45C)C3(C)C)OC(C(=O)O)C2O)C(O)C(O)C1OC1OCC(O)C(O)C1O (centres undefined) | 10.4% [at 11.6 µM] | 0.532% [at 11.6 µM] | 13.5% [at 11.6 µM] | 37.6% [at 11.6 µM] | 6.66% [at 11.6 µM] | 7.29% [at 11.6 µM] | – | – | – | – | – | –
11 | COc1c2c(c(C)c3c1C(=O)OC3)O[C@@]1(C)CCC3(C(C)(C)O)OC(=O)CC[C@]3(C)[C@H]1C2 (some centres undefined) | – | – | – | – | – | – | inactive | inactive | inactive | inactive | inactive | inactive
12 | CS(=O)(=O)c1ccc(-c2nnc(/C=C/c3nnc(-c4ccc(C#N)cc4)o3)n2-c2ccccc2Cl)nc1 | – | – | – | – | – | – | inactive | inactive | inactive | inactive | inactive | inactive
13 | CC1=C(CCC(C)O[C@@H]2O[C@H](CO)[C@@H](O)[C@H](O)[C@H]2O)C(C)(C)CCC1=O (some centres undefined) | – | – | – | – | – | – | inactive | inactive | inactive | inactive | inactive | inactive
14 | Cc1cc(C)cc(C(=O)NOCCCCCC(=O)NO)c1 | – | – | – | – | – | – | 3.16 µM (active) | 3.98 µM (active) | 0.891 µM (active) | 3.16 µM (active) | 8.91 µM (active) | 3.55 µM (active)
15 | CC1=CC2C(CC1OC1OC(CO)C(O)C(O)C1O)C(C)CC(=O)C2C(C)C (centres undefined) | – | – | – | – | – | – | inactive | inactive | inactive | inactive | inactive | inactive
16 | C=C1C(O)C(O)C2(CC3C(C)=CCC4C(C)(CO)CCCC34C)OC2C1O (centres undefined) | – | – | – | – | – | – | inactive | inactive | inactive | inactive | inactive | inactive
17 | CCCn1c(=O)c2[nH]c(-c3ccc(OCC(=O)O)cc3)nc2n(CCC)c1=O | – | – | – | – | – | – | inactive | inactive | inactive | inactive | inactive | inactive
18 | CC1=C(CCC(C)CC(=O)O)[C@@]2(C)CCCC(C)(C)C2CC1=O (some centres undefined) | – | – | – | – | – | – | inactive | inactive | inactive | inactive | inactive | inactive
19 | CCOC(=O)C(CCc1ccccc1)NC1CSC(c2cccs2)CN(CC(=O)O)C1=O (centres undefined) | – | – | – | – | – | – | inactive | inactive | inactive | inactive | inactive | inactive
20 | COc1c/c(=C2\C=c3ccccc3=N2)[nH]/c1=C\c1[nH]c(C)cc1C | – | – | – | – | – | – | 7.94 µM (active) | 2.24 µM (active) | 2 µM (active) | 10 µM (active) | 14.1 µM (active) | 3.55 µM (active)
21 | COc1c2ccoc2cc2oc(CO[C@@H]3O[C@H](CO)[C@@H](O)[C@H](O)[C@H]3O)cc(=O)c12 | – | – | – | – | – | – | inactive | inactive | inactive | inactive | inactive | inactive
22 | CC(C)(O[C@@H]1O[C@H](CO)[C@@H](O)[C@H](O)[C@H]1O)C(OC(=O)/C=C\c1ccc(O)cc1)C(=O)OCc1ccc(O[C@@H]2O[C@H](CO)[C@@H](O)[C@H](O)[C@H]2O)cc1 (some centres undefined) | – | – | – | – | – | – | inactive | inactive | inactive | inactive | inactive | inactive
23 | CCC(C)C(=O)OC1CC(C)C=C2C=CC(C)C(CCC(O)CC(O)CC(=O)O)C21 (centres undefined) | – | – | – | – | – | – | inactive | inactive | inactive | inactive | inactive | inactive
24 | Cc1ccccc1NC(=O)Nc1ccc(CC(=O)N(C)[C@@H](CC(C)C)C(=O)NCC[C@H](NC(=O)[C@@H]2CCCN2S(=O)(=O)c2cc(Cl)cc(Cl)c2)C(=O)O)cc1 | – | – | – | – | – | – | inactive | inactive | inactive | inactive | inactive | inactive
